High-throughput results: PubChem BioAssay, National Center for Advancing Translational Sciences (NCATS)
An excerpt weighted towards active compounds, which were near 18% of everything screened.
IL-1B inflam inh – inflammasome signaling inhibition, IL-1 beta readout; activity change, % at 57.5 µM; THP-1 LPS/ATP IL-1B secretion, AlphaLISA, 16 h; stronger effect = lower value; 360,000 compounds, 4.7% hits; in the data active means activity change below about -50%; inconclusive means mostly about -30% to -49%; further: on the % scale 0 is the no-effect control and ±100 the full control effect
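Secreted IL-1B measured by AlphaLISA bead assay after 16 h compound exposure of THP-1 cells; compounds (final up to 57.5 uM) added 1 h before LPS (250 ng/mL) and ATP (1.25 mM) stimulation; lower signal means less secretion.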
TDP1 cell CPT – growth inhibition of DT40 Tdp1-/-;hTDP1 cells with camptothecin (screen for TDP1 inhibitors); chicken DT40 Tdp1-/-;hTDP1 cells + 20 nM CPT, ATP luminescence, 48 h; Potency, µM (doses to about 46.2 µM), for the others: at the top dose activity change, negative = growth inhibition, usual class: inhibitors; 420,000 compounds, 12% hits; AID 686979; further: potency means the concentration at half of the fitted maximal effect; on the % scale 0 is the no-effect control and ±100 the full control effect; nearly all actives have a fitted effect of over 55% in size
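Chicken DT40 Tdp1-/- cells stably complemented with human TDP1 were seeded at 400 cells/well in medium containing 20 nM camptothecin, exposed to pin-transferred compounds, and grown at 37 °C for at least 48 hr. Viability was read as ATP luminescence.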
HepG2 tox – counter-screen for TGF-b inhibitors: cytotoxicity in HepG2 cells. Potency, µM (doses to about 46.1 µM), without a hit: at the top dose activity change, negative = cytotoxicity, hits mostly cytotoxic. HepG2 CAGA-GFP viability, ATP luminescence, 18 h. 410,000 compounds, 0.76% hits; further: potency means the concentration at half of the fitted maximal effect
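CellTiter-Glo luminescence gave cytotoxicity after 18 hours at 37 degrees C. The cells were HepG2 CAGA-GFP in 1% FBS DMEM, stimulated with 500 pg/mL TGF-beta after compound addition. %Activity was normalised to no-cell wells (complete cell-killing) and DMSO (no toxicity), and curves were fitted and classified.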
TDP1 inh – TDP1 (human) enzyme inhibition; recombinant TDP1, AlphaScreen DNA substrate cleavage; Potency, µM (highest dose often 130 µM), without a hit: at the highest dose activity change, negative = inhibition, hits mostly inhibitors; 350,000 compounds, 0.28% hits; Q9NUW8; further: potency means the concentration at half of the fitted maximal effect; on the % scale 0 is the no-effect control and ±100 the full control effect; nearly all actives have a fitted effect of over 40% in size
Target sequence (Q9NUW8 whole entry, looked up): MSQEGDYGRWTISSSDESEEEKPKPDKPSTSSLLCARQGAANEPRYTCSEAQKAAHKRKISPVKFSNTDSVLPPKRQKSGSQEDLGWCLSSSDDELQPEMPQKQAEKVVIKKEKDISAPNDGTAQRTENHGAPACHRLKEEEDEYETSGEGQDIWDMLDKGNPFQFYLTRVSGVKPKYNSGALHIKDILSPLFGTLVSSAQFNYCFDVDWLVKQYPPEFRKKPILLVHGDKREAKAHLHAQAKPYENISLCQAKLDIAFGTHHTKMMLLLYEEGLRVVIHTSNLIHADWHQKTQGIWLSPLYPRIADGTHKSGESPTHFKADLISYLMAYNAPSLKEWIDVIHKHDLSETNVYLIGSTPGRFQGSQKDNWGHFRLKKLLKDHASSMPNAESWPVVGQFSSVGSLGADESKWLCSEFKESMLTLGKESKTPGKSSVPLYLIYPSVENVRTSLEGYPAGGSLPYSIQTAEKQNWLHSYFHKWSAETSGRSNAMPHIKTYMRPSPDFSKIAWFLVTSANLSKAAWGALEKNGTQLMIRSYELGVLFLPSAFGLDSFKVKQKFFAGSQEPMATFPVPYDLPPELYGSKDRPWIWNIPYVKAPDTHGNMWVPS
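Tdp1 1 nM final; 15 min RT w/ cpd; substrate 15 nM, 5 min; beads 10 ug/ml, 10 min; AlphaScreen read. Neg ctrl: no enzyme.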
TGFb SMAD3 inh – inhibitors of TGF-b signaling; AID 588855; 410,000 compounds, 1.2% hits; Potency, µM (highest dose often 46.1 µM), for inactives: at the highest dose activity, negative = inhibition, usual class: inhibitors; HepG2 CAGA-GFP TGF-b/SMAD3 reporter, GFP fluorescence, 18 h; TGF-beta stimulated, 500 pg/mL final; further: potency means the concentration at half of the fitted maximal effect; on the % scale 0 is the no-effect control and ±100 the full control effect; nearly all actives have a fitted effect of over 65% in size
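Cell-based qHTS in HEPG2 carrying a CAGA-GFP Smad reporter; compounds added before 500 pg/mL final TGF-beta, 18 h incubation at 37 degrees C, GFP fluorescence quantified per cell by imaging cytometry.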
DT40 TDP1 no CPT – qHTS for Inhibitors of human tyrosyl-DNA phosphodiesterase 1 (TDP1): qHTS in cells in absence of CPT. DT40 Tdp1-/- hTDP1 cells, no CPT, ATP luminescence, 48 h. 420,000 compounds, 15% hits. Potency, µM (highest dose often 46.2 µM), for the others: at the highest dose activity change, negative = growth inhibition, usual class: inhibitors; further: potency means the concentration at half of the fitted maximal effect; on the % scale 0 is the no-effect control and ±100 the full control effect; nearly all actives have a fitted effect of over 55% in size
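Growth of hTDP1-complemented DT40 Tdp1-knockout cells is measured by ATP luminescence after at least 48 hr compound exposure at 37 °C, with DMSO substituting for the 20 nM CPT used in the parallel screen.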
* = called active by the depositor; ? = inconclusive; nt = no result shown. Unless noted, the call rests on the fitted dose curve; in most records, active means well fitted curve in the direction sought with a large enough effect; inconclusive means small, poorly fitted or top-dose-only effect, or another doubt; inactive means no such curve, though single readings can be large; an effect the other way counts as inactive or inconclusive.

SMILES	IL-1B inflam inh	TDP1 cell CPT	HepG2 tox	TDP1 inh	TGFb SMAD3 inh	DT40 TDP1 no CPT
CN(/N=C/c1ccco1)C1=NS(=O)(=O)c2ccccc21	-19	-5%	-5%	-3%	0%	9%
Cc1cc(C)nc(NC(=O)c2cc3ccccc3o2)n1	-19	-14%	-26%	5%	1%	-9%
Cn1nccc1C(=O)NCc1ccc2c(c1)CCN2C(=O)c1ccccc1	nt	-1%	6%	4%	31%	-21%
CCc1nc2c(OCCC3CCCCC3)cccn2c1N(C)C(=O)C1CC1	0	18µM*	4%	nt	-26%	13µM*
CCn1ncc(C2=NOC(C(=O)NCc3ccccc3)C2)c1C (stereo not given)	57	1.2µM*	-10%	4%	?	1.6µM*
COc1ccc(CCNC(=O)CCc2c(C)c3ccc(O)c(C)c3oc2=O)cc1	nt	?	-27%	4%	-2%	?
N#Cc1ccc(COC(=O)c2cnc(Cl)c(Cl)c2)cc1	-88*	17%	-3%	nt	14%	-19%
COc1ccc(N2CCN(C(=O)CSc3nnc(-c4cccnc4)n3-c3ccccc3)CC2)cc1	-18	-28%	-17%	9%	3%	-21%
CCc1nc2ccccc2c(=O)n1NC(=O)c1c(O)c2ccccc2[nH]c1=O	-1	21µM*	-9%	2%	-9%	18µM*
Cc1ccc(NS(=O)(=O)c2ccc(-c3ccccc3)cc2)cc1C	nt	nt	nt	-4%	nt	nt
Cc1cccc(C)c1NC(=O)N1CCCC1C(=O)Nc1ccc(-n2cnnn2)cc1 (stereo not given)	41	8%	3%	1%	-15%	?
CC(=O)c1ccc(-n2c(CCC(=O)O)ccc2-c2ccc(Cl)cc2)cc1	19	-3%	-2%	nt	5%	4%
CCn1nc(NC(=O)c2ccco2)c2cc3cc(C)ccc3nc21	-50*	?	1%	-3%	11%	?
CCn1c(=O)c2cc(C(=O)NCCc3cc(OC)ccc3OC)sc2c2ccccc21	nt	-3%	20%	1%	-1%	8.2µM*
CCSc1cnn(-c2ccccc2)c(=O)c1SCC	6	7%	-14%	5%	-11%	-10%
CCn1c(=NC(=O)CSC(C)=O)sc2cc(F)ccc21	-14	?	-2%	7%	1%	18µM*
N#CC(C(=O)NCCc1ccccc1)c1nc2ccccc2nc1N1CCOCC1 (stereo not given)	-8	16µM*	-1%	4%	39%	?
CCc1noc(C)c1C(=O)NCCN1C(=O)S/C(=C\c2ccc(OC)cc2)C1=O	-23	23µM*	-29%	6%	0%	16µM*
COc1ccc(N2CCN(S(=O)(=O)c3ccc4oc(=O)c5ncn(C)c5c4c3)CC2)cc1	nt	-7%	-23%	8%	-10%	-5%
COC(=O)c1ccccc1NC(=O)NCCc1c(C)nn(C)c1C	nt	?	3%	-9%	20%	?
CC(=O)COc1ccc2c3c(c(=O)oc2c1C)CCCCC3	-12	15µM*	-44%	-5%	-7%	?
CCOc1ccc(C(=O)NCCc2csc(-c3cccc(C)c3)n2)cc1	nt	?	-27%	7%	-22%	?
Cc1ccc(OCC(=O)NC2CC(C)(C)NC(C)(C)C2)c(C)c1	-5	-4%	-14%	-8%	0%	0%
COC1CCCN(Cc2cn(C)nc2-c2ccc(Oc3ccccc3)cc2)C1 (stereo not given)	?	-15%	-18%	3%	-3%	-27%
Cc1nnc(NC(=O)CSc2nc(CC(C)C)nc3c2c(=O)n(C)c(=O)n3C)s1	15	16µM*	-8%	0%	-52%	10µM*
SMILES	IL-1B inflam inh	TDP1 cell CPT	HepG2 tox	TDP1 inh	TGFb SMAD3 inh	DT40 TDP1 no CPT
O=C1CCCC/C=C\C[C@H](CC(=O)N(CCO)Cc2ccccc2)C(=O)N2CCC[C@@H]2CO1	9	16µM*	3%	0%	0%	?
O=C(Cc1sc(-c2ccccc2)nc1-c1ccccc1)Nc1ccccc1	-17	?	-17%	6%	-7%	?
Cn1c(=O)c2c(c3ccccc31)OC(=O)CC2c1cccc(F)c1 (stereo not given)	nt	2%	23%	6%	1%	-6%
Cc1onc(-c2ccccc2)c1C(=O)N1CCCC1	-2	2%	-11%	4%	23%	0%
CN(C)c1ccc(N2C(=O)CC(Sc3ccccc3C(=O)O)C2=O)cc1 (stereo not given)	0	13µM*	17%	-3%	4%	?
CCN(CC)S(=O)(=O)c1ccc(NC2c3ccccc3C(=O)N2Cc2ccco2)cc1 (stereo not given)	-24	21µM*	-12%	5%	-20%	12µM*
Cc1cnc2c(c1SCC(=O)NCc1ccccc1Cl)c(=O)n(C)c(=O)n2C	nt	-14%	-14%	0%	?	-19%
COc1ccc(Br)cc1C(=O)Nc1cccc(NC(=O)c2ccco2)c1	-21	?	-10%	2%	5%	18µM*
Cc1ccc(Cl)cc1N1CCN(CCCNC(=O)C2COc3ccccc3C2)CC1 (stereo not given)	nt	3.3µM*	-76%	2%	?	3.7µM*
CCOC(=O)[C@@H]1[C@H]2COc3cc(OC)ccc3[C@@H]2N2C(=O)N(c3ccc(Br)cc3)C(=O)[C@@]12C	-1	?	0%	nt	1%	?
CC(=O)NCCc1cc2ccc(C)c(C)c2[nH]c1=O	12	0%	-28%	3%	-6%	-2%
O=C(O)c1ccc(Cl)c(S(=O)(=O)N2CCCC2)c1	4	11%	15%	50µM*	6%	9%
CC(C)c1ccc(OCC(=O)NC2CC(C)(C)NC(C)(C)C2)c(Br)c1	-62*	?	11µM*	4%	?	?
COc1c(N)c2c(c([N+](=O)[O-])c1OC)C(=O)OC2	-12	-2%	2%	nt	2%	-26%
Cc1cc(C)c2nc(N(CCCN(C)C)C(=O)c3ccc(S(=O)(=O)N4CCCCCC4)cc3)sc2c1	-96*	?	-74%	2%	16µM*	?
CCN[C@@H]1C[C@H](N)[C@@H](OC2OC(CN)=CCC2N)[C@H](O)[C@H]1O[C@H]1OC[C@](C)(O)[C@H](NC)[C@H]1O (stereo not given in full)	nt	6%	nt	nt	nt	-7%
CC1(C)C2CC=C(/C=N/NC(=S)NCCc3ccccc3)C1C2 (stereo not given)	?	?	12%	-3%	?	?
Cc1ccc(S(=O)(=O)N2CCN(C(=O)COC(=O)COc3ccc(Cl)cc3C)CC2)c(C)c1	8	-7%	-34%	nt	-1%	-20%
